According to PubChem BioAssay AID1159580 (chemical genetic matrix, 2015):
Where “and” joins values, the source holds several entries; their conditions need not be identical. Equal values may be shown once. Out of some 5,500 compounds screened, about 2,000 (36%) were called active. Another 18% or so got no clear call; they are omitted. Cut-off read from the data, not from the text of the source: active = normalized growth mostly below about 0.91 (no sharp cut-off); inconclusive = no clear call, values can overlap the other calls; inactive = mostly above about 0.92. The list shows a part of the results.

Assay: chemical genetic growth profiling, strain panel (AID 1159580);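 note: tested at 20 µM; growth read once vehicle control cultures reached saturation at 30 °C; 1 = growth at the plate median or of vehicle wells; lower values mean less growth of the strain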
Conditions: S. cerevisiae deletion strains, growth OD

Measured: normalized growth

COc1cc([C@H]2Oc3cc([C@H]4Oc5cc(O)cc(O)c5C(=O)[C@@H]4O)ccc3O[C@@H]2CO)ccc1O
inactive: locus YAL013W, strain DEP1, active compounds read low 1 | locus YAL021C, strain ccr4, active compounds read low 0.987 | locus YAL026C, strain drs2, active compounds read low 1 | locus YAL030W, strain snc1, active compounds read low 1.01 | locus YBL061C, strain skt5, active compounds read low 1.01 | locus YBR009C, strain hhf1, active compounds read low 1 | locus YBR021W, strain FUR4, active compounds read low 1.06 | locus YBR023C, strain chs3, active compounds read low 1.01 | locus YBR171W, strain sec66, active compounds read low 1.02 | locus YBR229C, strain ROT2, active compounds read low 0.991 | locus YBR231C, strain swc5, active compounds read low 1.02 | locus YBR279W, strain paf1, active compounds read low 1.01 | locus YCL011C, strain gbp2, active compounds read low 1 | locus YCL016C, strain dcc1, active compounds read low 0.992 | locus YCL029C, strain bik1, active compounds read low 0.97 | locus YCL061C, strain MRC1, active compounds read low 1.01 | locus YCL069W, strain vba3, active compounds read low 1.01 | locus YCR088W, strain abp1, active compounds read low 1.01 | locus YDL005C, strain med2, active compounds read low 1.01 | locus YDL035C, strain GPR1, active compounds read low 0.987 | locus YDL040C, strain nat1, active compounds read low 1.01 | locus YDL074C, strain BRE1, active compounds read low 0.986 | locus YDL101C, strain DUN1, active compounds read low 0.989 | locus YDL134C, strain PPH21, active compounds read low 1.01 | locus YDL185W, strain tfp1, active compounds read low 0.964 | locus YDL192W, strain arf1, active compounds read low 0.97 | locus YDR001C, strain nth1, active compounds read low 1.01 | locus YDR069C, strain doa4, active compounds read low 0.998 | locus YDR101C, strain arx1, active compounds read low 0.976 | locus YDR137W, strain rgp1, active compounds read low 0.996 | locus YDR150W, strain NUM1, active compounds read low 0.969 | locus YDR159W, strain sac3, active compounds read low 0.997 | locus YDR162C, strain NBP2, active compounds read low 1.02 | locus YDR195W, strain ref2 1.02 | locus YDR297W, strain sur2, active compounds read low 1.02 | locus YDR318W, strain mcm21, active compounds read low 0.97 | locus YDR334W, strain swr1, active compounds read low 1.01 | locus YDR335W, strain msn5, active compounds read low 1 | locus YDR388W, active compounds read low 0.984 | locus YDR392W, strain spt3, active compounds read low 0.955 | locus YDR502C, strain sam2, active compounds read low 0.977 | locus YEL003W, strain gim4, active compounds read low 1.01 | locus YEL037C, strain rad23, active compounds read low 1.01 | locus YEL061C, strain CIN8 (second series), active compounds read low 1.02 | locus YEL061C, strain CIN8, active compounds read low 1 | locus YER015W, strain faa2, active compounds read low 1 | locus YER016W, strain bim1, active compounds read low 1.01 | locus YER110C, active compounds read low 0.958 | locus YER111C, strain swi4, active compounds read low 1 | locus YER155C, strain BEM2 (second series), active compounds read low 1.03 | locus YER155C, strain BEM2, active compounds read low 1.02 | locus YER167W, strain BCK2, active compounds read low 0.992 | locus YFR010W, strain ubp6, active compounds read low 0.995 | locus YGL078C, strain dbp3, active compounds read low 0.965 | locus YGL086W, strain mad1, active compounds read low 0.975 | locus YGL167C, strain pmr1, active compounds read low 1.01 | locus YGL173C, strain kem1, active compounds read low 1.01 | locus YGL227W, strain vid30, active compounds read low 1.01 | locus YGL240W, strain doc1, active compounds read low 1.03 | locus YGL248W, strain PDE1, active compounds read low 1.01 | locus YGL253W, strain hxk2, active compounds read low 0.989 | locus YGR078C, strain PAC10, active compounds read low 0.989 | locus YGR135W, strain pre9, active compounds read low 0.987 | locus YGR229C, strain SMI1, active compounds read low 1.01 | locus YGR252W, strain gcn5, active compounds read low 0.961 | locus YHR013C, strain ard1, active compounds read low 1 | locus YHR027C, strain rpn1, active compounds read low 1 | locus YHR030C, strain SLT2, active compounds read low 0.999 and 1.02 | locus YHR079C, strain IRE1 (second series), active compounds read low 0.984 | locus YHR079C, strain IRE1, active compounds read low 0.996 | locus YHR094C, strain hxt1, active compounds read low 0.971 | locus YHR129C, strain ARP1, active compounds read low 1 | locus YHR142W, strain chs7, active compounds read low 0.997 | locus YHR200W, strain rpn10, active compounds read low 0.959 | locus YIL066C, strain RNR3, active compounds read low 0.968 | locus YIL073C, strain SPO22, active compounds read low 0.906 | locus YIL125W, strain kgd1, active compounds read low 0.987 | locus YIR030C, strain dcg1, active compounds read low 0.981 | locus YJL092W, strain hpr5, active compounds read low 1.01 | locus YJL095W, strain BCK1 (second series), active compounds read low 1.02 | locus YJL095W, strain BCK1, active compounds read low 0.998 and 0.981 | locus YJL115W, strain asf1, active compounds read low 1.01 | locus YJL129C, strain trk1, active compounds read low 1.03 | locus YJL134W, strain LCB3, active compounds read low 1 | locus YJL154C, strain vps35, active compounds read low 1.01 | locus YJL164C, strain tpk1, active compounds read low 0.989 | locus YJL166W, strain qcr8, active compounds read low 1.01 | locus YJL168C, strain set2, active compounds read low 0.98 | locus YJL187C, strain SWE1 (second series), active compounds read low 0.988 | locus YJL187C, strain SWE1, active compounds read low 1.01 | locus YJR043C, strain POL32, active compounds read low 0.998 | locus YJR066W, strain TOR1, active compounds read low 0.954
